Source: PubChem
Pol kappa inh-1 = qHTS for Inhibitors of Polymerase Kappa | DNA polymerase kappa (Homo sapiens), Q9UBT6 | 400,000 compounds, 0.53% hits | purified Pol kappa, fluorescent DNA synthesis assay, 10 min | Potency, µM (series often up to 107 µM), usual class: inhibitors
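Activity was followed as the change in fluorescence between reads at 0 and 10 min after starting the reaction with 50 nM substrate. Beforehand, 10 nM polymerase had been preincubated with compound for 15 min at room temperature.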
Pol eta inh-1 = qHTS for Inhibitors of Polymerase Eta; DNA polymerase eta (Homo sapiens), Q9Y253; recombinant Pol eta, fluorescent DNA replication assay; Potency, µM (doses to about 114 µM), actives largely listed as inhibitors; 390,000 compounds, 1.2% hits
Target sequence (Q9Y253 whole entry, looked up): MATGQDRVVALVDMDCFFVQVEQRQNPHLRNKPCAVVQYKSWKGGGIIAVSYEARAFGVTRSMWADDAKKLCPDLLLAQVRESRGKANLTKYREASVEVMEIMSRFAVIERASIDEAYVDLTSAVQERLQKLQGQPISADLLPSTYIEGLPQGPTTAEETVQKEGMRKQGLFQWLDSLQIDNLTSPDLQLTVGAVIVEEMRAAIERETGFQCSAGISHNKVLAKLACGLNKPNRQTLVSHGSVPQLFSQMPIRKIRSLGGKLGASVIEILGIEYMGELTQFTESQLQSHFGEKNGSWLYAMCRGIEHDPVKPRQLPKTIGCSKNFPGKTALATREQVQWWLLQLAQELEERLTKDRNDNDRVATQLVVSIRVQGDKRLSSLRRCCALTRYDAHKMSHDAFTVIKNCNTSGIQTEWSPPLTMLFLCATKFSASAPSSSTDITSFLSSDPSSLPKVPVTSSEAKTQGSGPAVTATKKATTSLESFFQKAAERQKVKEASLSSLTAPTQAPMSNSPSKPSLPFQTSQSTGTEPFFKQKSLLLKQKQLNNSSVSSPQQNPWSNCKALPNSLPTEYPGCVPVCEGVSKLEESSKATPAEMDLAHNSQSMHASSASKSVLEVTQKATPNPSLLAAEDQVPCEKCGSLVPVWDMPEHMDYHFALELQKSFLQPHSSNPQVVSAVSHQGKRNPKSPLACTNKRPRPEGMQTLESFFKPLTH
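Fluorescent replication assay: 50 nM final substrate added after a 15 min room-temperature compound preincubation with 10 nM enzyme. Signal taken at 0 min and again at 10 min.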
Pol iota inh = qHTS for Inhibitors of Polymerase Iota; Pol iota fluorescent replication assay, 10 min; Potency, µM (series often up to 115 µM), most hits filed as inhibitors; 390,000 compounds, 1% hits; AID 588590, 2011; DNA polymerase iota (Homo sapiens), Q9UNA4
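Fluorescent replication assay read twice, at 0 min and 10 min after adding 50 nM (final) substrate. Enzyme (10 nM) and compounds were first incubated 15 min at room temperature; enzyme-free buffer wells were negative controls.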
FEN1 inh-1 = qHTS Assay for the Inhibitors of Human Flap endonuclease 1 (FEN1); P39748; Recombinant FEN1 flap cleavage, fluorescence, 15 min; Potency, µM (doses to about 114 µM), usual class: inhibitors; 390,000 compounds, 0.35% hits; AID 588795, 2011; further: nearly all actives have a fitted effect of over 65% in size
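Read-out was taken twice, immediately and after 15 min, following addition of 50 nM substrate to 10 nM FEN1 that had sat with test compound for 15 min at room temperature. Curves came from a four-parameter Hill model.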
WRN helicase inh = qHTS for Inhibitors of WRN Helicase; WRN helicase unwinding, fluorescent forked duplex, kinetic; Bifunctional 3'-5' exonuclease/ATP-dependent helicase WRN (Homo sapiens), Q14191; Potency, µM (highest dose often 114 µM), hits mostly inhibitors; 360,000 compounds, 0.46% hits; further: nearly all actives have a fitted effect of over 55% in size
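Primary qHTS, 1536-well format. 20 nM WRN + compound, 15 min RT; start with 100 nM forked fluorophore/quencher duplex, 2 mM ATP (final); kinetic read ex 525/em 598 nm.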
Pol beta inh = qHTS Assay for Inhibitors of DNA Polymerase Beta. Pol beta primer extension/strand displacement, fluorescence kinetic. AID 485314, 2010. P06746. Potency, µM (series often up to 114 µM), usual class: inhibitors. 340,000 compounds, 1.3% hits
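Kinetic readout of DNA synthesis with strand displacement by Pol beta. Compound and 10 nM enzyme sit 15 min at room temperature; 50 nM substrate starts the reaction, read immediately and at 10 min.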
Pol kappa inh-2 = qHTS for Inhibitors of Polymerase Kappa: Confirmatory Assay for Cherry-picked Compounds; Potency, µM, usual class: inhibitors; purified Pol-kappa, fluorescent strand-displacement substrate; shares compounds with Pol eta inh-1; 920 compounds, 76% hits
Pol eta inh-2 = qHTS for Inhibitors of Polymerase Eta: Confirmatory Assay for Cherry-picked Compounds; shares compounds with Pol eta inh-1; Potency, µM, usual class: inhibitors; AID 720502, 2013; 2,600 compounds, 64% hits; Pol eta primer extension, TAMRA/BHQ fluorescence, 10 min
FEN1 inh-2 = qHTS Assay for the Inhibitors of FEN1: Confirmatory Assay for Cherry-picked Compounds | shares compounds with FEN1 inh-1 | FEN1 flap cleavage, TAMRA/BHQ2 fluorogenic DNA substrate | Potency, µM, hits mostly inhibitors | 880 compounds, 79% hits | AID 720498, 2013; further: nearly all actives have a fitted effect of over 60% in size
Each line names hits and unclear results; the compound was inactive in the other large screens (follow-up assays come after a bar, where shown). In the library only some 2.4% were active in any assay of this set; here they are far more common. The call rests on the fitted dose curve; in most records, active means well fitted curve in the direction sought with a large enough effect; inconclusive means small, poorly fitted or top-dose-only effect, or another doubt; inactive means no such curve, though single readings can be large; an effect the other way counts as inactive or inconclusive.

Cc1cc(N)c2cc(NC(=O)/C=C/c3ccccc3Cl)ccc2n1	Pol eta inh-1 inconclusive, FEN1 inh-1 inconclusive, Pol beta inh 50µM | Pol eta inh-2 67 | FEN1 inh-2 76
Cc1cccc(-n2nc(C)c3c(C(=O)O)cc(-c4cccs4)nc32)c1	none
Cn1c(C(c2cc3ccccc3n2C)c2cc3ccccc3n2C)cc2ccccc21	none (no result: Pol eta inh-1, WRN helicase inh, Pol beta inh)
OCCCNc1c2ccccc2nc2ccccc12	Pol kappa inh-1 79µM, Pol iota inh 22µM, FEN1 inh-1 22µM, Pol beta inh 18µM | Pol kappa inh-2 inconclusive | FEN1 inh-2 21
O=C(c1nnsc1S(=O)(=O)c1ccc(Cl)cc1)N1CCOCC1	none
C=C1C=C(C(F)F)n2ncc(C(=O)NCc3ccccc3OC)c2N1	none (no result: Pol eta inh-1, WRN helicase inh, Pol beta inh)
COc1cc(/C=C(\C#N)C(=O)Nc2cccc(C(=O)O)c2)ccc1OCc1ccc(C)cc1	Pol beta inh inconclusive
COc1ccc(-n2c(NC(=O)c3ccco3)c(C#N)c3nc4ccccc4nc32)cc1	Pol eta inh-1 20µM, FEN1 inh-1 inconclusive, WRN helicase inh 50.1µM | Pol kappa inh-2 67 | Pol eta inh-2 84.9
CC(C)C(CC(=O)NCc1ccco1)c1ccco1 (stereo not drawn)	Pol kappa inh-1 inconclusive, Pol eta inh-1 18µM, Pol iota inh inconclusive, WRN helicase inh inconclusive, Pol beta inh inconclusive | Pol eta inh-2 inconclusive
Cn1c(SCC(=O)Nc2ccc3nc(SCC(=O)NC4CC4)sc3c2)nnc1-c1ccccc1	Pol iota inh inconclusive
COc1ccc(-c2cc(=O)c3c(O)cc(OC4OC(COC5OC(C)C(O)C(O)C5O)C(O)C(O)C4O)cc3o2)cc1O (stereo not drawn)	Pol kappa inh-1 inconclusive, Pol eta inh-1 22µM, Pol iota inh inconclusive, FEN1 inh-1 50µM (no result: Pol beta inh) | Pol kappa inh-2 12 | Pol eta inh-2 30 | FEN1 inh-2 inconclusive
CCOc1cc(/C=C2\SC(=S)N(C(C(=O)O)c3ccccc3)C2=O)ccc1O (stereo not drawn)	Pol kappa inh-1 inconclusive, Pol eta inh-1 inconclusive, Pol iota inh 28µM, FEN1 inh-1 inconclusive, WRN helicase inh 56µM, Pol beta inh inconclusive | Pol kappa inh-2 42 | FEN1 inh-2 85
Cc1ccc(S(=O)(=O)Nc2nc(CN3CCOCC3)nc3sc(C(=O)O)c(C)c23)cc1	Pol eta inh-1 13µM (no result: Pol kappa inh-1, Pol iota inh, FEN1 inh-1, Pol beta inh) | Pol eta inh-2 30
CCn1cc(C(=O)O)c(=O)c2cc(F)c(N/N=C/c3ccccc3[N+](=O)[O-])cc21	Pol eta inh-1 5.6µM, WRN helicase inh inconclusive, Pol beta inh inconclusive | Pol eta inh-2 43 | FEN1 inh-2 7.6
O=c1cc(-c2ccc(O)cc2)oc2ccc3ccccc3c12	Pol eta inh-1 inconclusive, Pol iota inh 40µM, FEN1 inh-1 inconclusive (no result: Pol beta inh) | Pol kappa inh-2 inconclusive | FEN1 inh-2 inconclusive
COc1cc(CC(=O)OCC(=O)NCc2ccco2)cc(OC)c1OC	Pol eta inh-1 50µM, Pol iota inh inconclusive (no result: Pol beta inh) | Pol eta inh-2 inconclusive
O=C(Nc1nnc(C2CC2)s1)C1CC(=O)N(c2ccc3c(c2)OCCO3)C1 (stereo not drawn)	Pol kappa inh-1 inconclusive, Pol eta inh-1 20µM, Pol iota inh 45µM, Pol beta inh inconclusive | Pol eta inh-2 inconclusive
Cc1nnc(NC(=O)CSc2nnc(-c3ccco3)n2C(C)C)s1	none
N=C1/C(=C\c2coc3ccc(O)cc3c2=O)C(=O)N=C2SC=CN12	Pol kappa inh-1 inconclusive, Pol eta inh-1 13µM, Pol iota inh inconclusive, FEN1 inh-1 50µM, WRN helicase inh 56µM, Pol beta inh 4µM | Pol eta inh-2 19 | FEN1 inh-2 inconclusive
Cc1ccc(-n2nc(C(=O)Nc3ccc(Br)cc3C)c(=O)n(C)c2=O)cc1	none (no result: WRN helicase inh)
O=C(Nc1ccc2[nH]c(=O)[nH]c2c1)c1ccc([N+](=O)[O-])o1	Pol eta inh-1 56µM, Pol iota inh inconclusive (no result: Pol beta inh) | Pol kappa inh-2 inconclusive | Pol eta inh-2 inconclusive | FEN1 inh-2 43
Cc1oc(-c2ccc(C(=O)NCc3ccc(F)cc3)cc2)nc1CS(=O)c1ccccc1 (stereo not drawn)	none (no result: WRN helicase inh)
Cc1cc(O)c(C)c2sc(N)nc12	none (no result: Pol eta inh-1, Pol iota inh, FEN1 inh-1, WRN helicase inh, Pol beta inh)
CC1=CCC(C(=O)O)C(C(=O)NC2CCCCC2)C1 (stereo not drawn)	Pol eta inh-1 20µM, Pol iota inh inconclusive, Pol beta inh 28µM | Pol kappa inh-2 84 | Pol eta inh-2 85
O=c1[nH]c(COc2ccccc2)nc2ccccc12	none
O=C(NCCCO)c1ccc2nc(-c3ccco3)c(-c3ccco3)nc2c1	Pol kappa inh-1 28µM, Pol eta inh-1 7.9µM, Pol iota inh 10µM, FEN1 inh-1 13µM, WRN helicase inh inconclusive, Pol beta inh 28µM | Pol kappa inh-2 19 | Pol eta inh-2 19 | FEN1 inh-2 67
CC1CCC/C=C/C(=O)c2c(O)cc(O)cc2CC(=O)O1 (stereo not drawn)	Pol kappa inh-1 79µM, Pol eta inh-1 35µM, Pol iota inh 18µM | Pol eta inh-2 76
O=C1c2ccccc2C(=O)c2c(O)c(O)cc(O)c21	Pol kappa inh-1 50µM, Pol eta inh-1 32µM, Pol iota inh 79µM, FEN1 inh-1 inconclusive (no result: Pol beta inh) | Pol kappa inh-2 75 | Pol eta inh-2 43 | FEN1 inh-2 38
Cc1c(Cl)cnc(NC(=O)COC(=O)c2ccc([N+](=O)[O-])s2)c1Cl	Pol eta inh-1 18µM, Pol iota inh 25µM, FEN1 inh-1 inconclusive, WRN helicase inh inconclusive, Pol beta inh 28µM | Pol eta inh-2 85 | FEN1 inh-2 8.5
Cc1cc(C)cc(NS(=O)(=O)c2ccc3c(c2)CCCN3C(=O)C2CCC2)c1	none (no result: WRN helicase inh)
Cc1ccc(C(=O)c2coc3cc([N+](=O)[O-])c(O)c([N+](=O)[O-])c23)cc1	Pol kappa inh-1 inconclusive, Pol eta inh-1 20µM, Pol iota inh inconclusive, FEN1 inh-1 inconclusive, WRN helicase inh inconclusive, Pol beta inh 20µM | Pol kappa inh-2 inconclusive
